Data reported in ChEMBL document CHEMBL3988442, “University of Dundee, Small-Polar-MMV Screening Library” (2021).
Among all 48,000 compounds or so, about 13,000 (27%) showed an effect of 50% or more. Some of the results follow.

test system: Wolbachia pipientis; test: Anti-Wolbachia Cell-Based Screen; type: functional; parameters: scale not given: in the data most compounds retested in dose-response had high values; settings: 5 µM

Going from `O=C(NCc1nncn1C1CC1)C1(c2ccccc2)CCOCC1` to `O=C(c1cnc(O)cn1)N1C[C@@H]2CC[C@H](C1)N(Cc1ccccc1)C2`, the “Percent Effect” value rises from 1.62% to 93.73%.

First: CCS(=O)(=O)c1ncc(CN(C)Cc2ccccc2OC)n1CCOC
Second: Cc1ccccc1OCCCC(=O)N(C)CCC#N
The “Percent Effect” value of the first is lower: -30.57% for the first, 8.227% for the second.

Compared with `Cc1oc(-c2ccc(Cl)cc2)nc1C(=O)NC1=NCCS1`, `COCC(=O)N[C@H](C)c1onc(-c2ccc(Cl)cc2)c1C(=O)O` is higher in “Percent Effect” value: -49.42% for the first, -3.63% for the second.

First: CCOCC(=O)N1Cc2[nH]nc(COCC3CC3)c2C1.O=C(O)C(F)(F)F
Second: CCCc1nc(C(C)(C)NC(=O)C2CC(=O)N(CC3CC3)C2)no1 (stereo not drawn)
The “Percent Effect” value of the first is higher: -0.4061% for the first, -6.715% for the second.

First: Cc1nc2n(n1)CC(NCc1cc(Cl)c3c(c1)OCCO3)CC2 (stereo not drawn)
Second: Cc1nc2n(n1)CC(NCc1cc(Cl)c3c(c1)OCCCO3)CC2 (stereo not drawn)
The “Percent Effect” value of the first is higher: 95.39% for the first, 2.469% for the second.

Going from `CCc1nc2n(n1)CC(NCc1cc(OC)c3c(c1)OCO3)CC2` (stereo not drawn) to `CCc1nc2n(n1)CC(NCc1cc(OC)c3c(c1)OCCO3)CC2` (stereo not drawn), the “Percent Effect” value falls from 105% to 96.75%.

First: COc1cc(CNC2CCc3nc(C)nn3C2)cc2c1OCCO2 (stereo not drawn)
Second: COc1cc(CNC2CCc3nc(C)nn3C2)cc2c1OCO2 (stereo not drawn)
The “Percent Effect” value of the first is lower: 2.484% for the first, 104.6% for the second.

Going from `COc1cc(CNC2CCc3nc(C(C)C)nn3C2)cc2c1OCO2` (stereo not drawn) to `COc1cc(CNC2CCCN(c3cccnn3)C2)cc2c1OCO2` (stereo not drawn), the “Percent Effect” value rises from -4.906% to -1.044%.

Going from `CCc1nc2n(n1)CC(NCc1cc3ccccc3o1)CC2` (stereo not drawn) to `CCc1nc2n(n1)CC(NCc1ccccc1OCC(=O)NC)CC2` (stereo not drawn), the “Percent Effect” value rises from -28.44% to 0.2163%.

Compared with `CCc1nc2n(n1)CC(NCC(=O)Nc1cc(C)on1)CC2` (stereo not drawn), `Cc1nc2n(n1)CC(NCc1nnc(C(C)(C)C)o1)CC2` (stereo not drawn) is lower in “Percent Effect” value: -10.03% for the first, -15.95% for the second.

Going from `Cn1c(CCNC(=O)Nc2cn[nH]c2)nc2ccc(F)cc21` to `CC(C)c1nc(C(=O)NCCn2ccnc2)nn1-c1cccc(F)c1`, the “Percent Effect” value rises from -27.77% to 0.4969%.

First: O=C(NCc1ccc(-n2cncn2)nc1)N(CC1CCOC1)C1CC1 (stereo not drawn)
Second: CC(C(=O)NCc1ccc(N2CCCCC2)nc1)n1cncn1 (stereo not drawn)
The “Percent Effect” value of the first is lower: 4.835% for the first, 91.32% for the second.

Going from `O=C(NC1(c2nccs2)CCCC1)c1cc(C2CC2)[nH]n1` to `O=C(NC1(C(=O)O)CCCCC1)C1Cc2ccccc2O1` (stereo not drawn), the “Percent Effect” value rises from -18.19% to 26.74%.

Compared with `CC(C)n1cnnc1CN(C)Cc1cnc(-c2ccco2)nc1`, `CC(C)c1ccc(O)c(C(=O)NCc2nncn2C)c1` is lower in “Percent Effect” value: -3.944% for the first, -11.21% for the second.

First: CNC(=O)c1cccc(CNC(C)c2ccc(F)cc2N(C)C)c1 (stereo not drawn)
Second: CN(C)C(C(=O)NCCn1cccc1)c1cccc(F)c1 (stereo not drawn)
The “Percent Effect” value of the first is higher: 2.761% for the first, 1.101% for the second.

First: Cc1cc(CNC(=O)c2cccs2)ccc1S(C)(=O)=O
Second: O=C(NCc1csc(Br)c1)c1ccc(=O)[nH]n1
The “Percent Effect” value of the first is lower: -1.482% for the first, 9.228% for the second.

Going from `CCn1cc(CN2C[C@H]3CC[C@@H]2CN(C(=O)c2cnccn2)C3)cn1` to `Cc1ccc(C(=O)N2C[C@@H]3CC[C@H](C2)N(Cc2ccccc2)C3)cn1`, the “Percent Effect” value rises from 6.074% to 101.3%.

First: Cc1ccc(C)c(CN2C[C@H]3CC[C@@H]2CN(C(=O)c2cccnc2)C3)c1
Second: O=C(c1cccnc1)N1C[C@@H]2CC[C@H](C1)N(Cc1ccc(F)cc1Cl)C2
The “Percent Effect” value of the first is higher: 3.177% for the first, -16.95% for the second.

Compared with `CC(=O)c1ccc(C(=O)N2C[C@@H]3CC[C@H](C2)N(Cc2ccccc2)C3)s1`, `Nc1ccc(C(=O)N2C[C@@H]3CC[C@H](C2)N(Cc2ccccc2)C3)cn1` is higher in “Percent Effect” value: -1.466% for the first, 108.6% for the second.

First: N#Cc1ccccc1CN1C[C@H]2CC[C@@H]1CN(C(=O)c1cccnc1)C2
Second: O=C(c1cccnc1)N1C[C@@H]2CC[C@H](C1)N(Cc1cccc(Cl)c1F)C2
The “Percent Effect” value of the first is higher: -5.944% for the first, -33.46% for the second.

Compared with `c1ccc(SCCN2CCCC(Cn3ccnc3)C2)cc1` (stereo not drawn), `Cn1ccnc1CN1CCCC(CCc2ccc(F)c(F)c2)C1` (stereo not drawn) is higher in “Percent Effect” value: -2.811% for the first, 5.156% for the second.

Going from `COCCc1noc(CN2CCC3(CCCO3)CCC2=O)n1` (stereo not drawn) to `CC(C)c1noc(CCCC(=O)N2CCN(Cc3ccncc3)CC2)n1`, the “Percent Effect” value rises from -3.143% to 9.979%.

Compared with `O=C(NCCn1cnnc1C1CC1)c1c(O)cc(F)cc1F`, `CC(C)c1nncn1CCNC(=O)c1c(O)cc(F)cc1F` is higher in “Percent Effect” value: 120% for the first, 158.6% for the second.

Compared with `CCn1cnnc1CNC(=O)c1cc(Cl)ccc1O`, `CCn1cnnc1CNC(=O)c1cc(Cl)ccc1OC` is lower in “Percent Effect” value: 6.278% for the first, 2.71% for the second.

Compared with `O=C(NCCn1cccc1)c1c(O)cc(F)cc1F`, `O=C(NCCC(=O)N1CCCCCC1)c1c(O)cc(F)cc1F` is lower in “Percent Effect” value: 114.7% for the first, 4.152% for the second.

Compared with `CC(C)c1nncn1CCNC(=O)c1ccc(Cl)cc1O`, `CC(C)Cn1cnnc1C1CCCN1C(=O)c1ccc(F)cc1F` (stereo not drawn) is lower in “Percent Effect” value: 126.8% for the first, -3.293% for the second.

First: CCOC(=O)N1CCN(c2nc(NC3CC3)c3ccccc3n2)CC1.Cl
Second: Cc1cc(C)cc(CCC(=O)N2CCN(c3cc(C)nc(N)n3)CC2)c1
The “Percent Effect” value of the first is higher: 12.46% for the first, -5.077% for the second.

Compared with `CC(C)CN1CCC(NC(=O)NCCC(=O)NCc2ccccc2)CC1`, `Cc1ncsc1CCC(=O)NC1CCN(Cc2cccs2)CC1` is higher in “Percent Effect” value: -0.3399% for the first, 5.127% for the second.

Going from `CCCS(=O)(=O)NC(C)C(=O)NCc1ccc(N2CCCC2)nc1` (stereo not drawn) to `CCN(CC)C(C(=O)NCc1ccc(N2CCCC2)nc1)C(C)C` (stereo not drawn), the “Percent Effect” value falls from 3.443% to 0.1706%.

First: CC(C(=O)NCc1ccnc(N2CCCC2)c1)n1cncn1 (stereo not drawn)
Second: CC(C(=O)NCc1ccc(N2CCCC2)nc1)n1cncn1 (stereo not drawn)
The “Percent Effect” value of the first is lower: -10.11% for the first, 95.49% for the second.

Compared with `CC(C(=O)NCc1ccc(N2CCCCCC2)nc1)n1cncn1` (stereo not drawn), `CC(C)C(C(=O)N1CCN(Cc2ccncc2)CC1)n1cncn1` (stereo not drawn) is lower in “Percent Effect” value: 118.8% for the first, -9.917% for the second.

Compared with `CCc1cc(N2CCS(=O)(=O)CC2)n2nc(C)c(C)c2n1`, `Cc1cc2cc(CNC3CCN(CC(=O)N(C)C)CC3)oc2cc1C` is lower in “Percent Effect” value: 1.934% for the first, -4.492% for the second.

First: Cc1cc(CNC(=O)N2CCc3ccccc32)on1
Second: CC(=O)N1CCCN(Cc2ccon2)c2ccccc21
The “Percent Effect” value of the first is higher: 8.57% for the first, 1.908% for the second.

First: O=C1Cc2cc(NC(=O)N3CCCN(Cc4cccs4)CC3)ccc2N1
Second: Cn1cc(Cl)cc1C(=O)N1CCCN(Cc2cccs2)CC1
The “Percent Effect” value of the first is lower: -14% for the first, 6.765% for the second.

Compared with `CC(C)N1CCOC(CC(=O)N2CC(c3ccncc3)C2)C1` (stereo not drawn), `CC(C)N1CCOC(CC(=O)N2CCCN(Cc3ccncc3)CC2)C1` (stereo not drawn) is higher in “Percent Effect” value: 103.1% for the first, 108.1% for the second.

Compared with `CC(C)N1CCOC(CC(=O)N2CCCN(Cc3cccs3)CC2)C1` (stereo not drawn), `CCCC(=O)NC1CCCN(Cc2cccs2)C1` (stereo not drawn) is lower in “Percent Effect” value: 115.9% for the first, 90.44% for the second.

Compared with `CCn1nc(CC(C)C)cc1C(=O)N1CC(c2ccncc2)C1`, `COc1ccc(C(=O)N2CC(c3ccncc3)C2)c(OC)c1OC` is lower in “Percent Effect” value: 2.203% for the first, -3.767% for the second.

First: NC(=O)c1cnc(NCC(=O)NCc2ccco2)c(Cl)c1
Second: O=C(c1ccno1)N1CC(c2nc(-c3ccco3)no2)C1
The “Percent Effect” value of the first is lower: -1.038% for the first, 0.6255% for the second.

First: Cc1nccn1CCC1CCCCN1Cc1cccc(CCN)c1 (stereo not drawn)
Second: Cl.Cn1nc(C2CCCN(Cc3cccc(F)c3)C2)c2nccnc21 (stereo not drawn)
The “Percent Effect” value of the first is lower: -7.51% for the first, 5.539% for the second.

First: CCOC(=O)Cc1csc(NC(=O)c2ccc(=O)[nH]n2)n1
Second: NC(=O)Cc1csc(NC(=O)C2CSCCC(=O)N2)n1 (stereo not drawn)
The “Percent Effect” value of the first is higher: 95.75% for the first, 2.989% for the second.

First: O=S(=O)(Cc1ccccc1)NCCNc1ccc(-n2cccc2)nn1
Second: COC(=O)[C@@H]1Cc2[nH]cnc2CN1Cc1cc2ccccc2o1
The “Percent Effect” value of the first is higher: 11.81% for the first, 9.178% for the second.

Going from `CN(C)C1CCN(C(=O)CCc2cc(Br)cs2)CC1` to `CNC(=O)CCc1cc(C)nc(C2CCN(C(=O)CN(C)C)CC2)c1`, the “Percent Effect” value rises from 1.097% to 154.4%.

Compared with `CNC(=O)CCc1cc(C)nc(C2CCN(CC(=O)N(C)C)CC2)c1`, `CC(C)(C)OC(=O)NC1CCCN(Cc2cccs2)C1` (stereo not drawn) is lower in “Percent Effect” value: 129.2% for the first, 5.758% for the second.

Compared with `Cc1c(CS(C)(=O)=O)cccc1NCC1CCCCC1`, `COC(=O)C(C)(C)NC(=O)C1CC(=O)N(C2CCCC2)C1` (stereo not drawn) is higher in “Percent Effect” value: 1.975% for the first, 4.73% for the second.

Going from `CCN1CC(C(=O)NC(C)(C)CNC(=O)OC(C)(C)C)CC1=O` (stereo not drawn) to `CC(C)(CNC(=O)OC(C)(C)C)NC(=O)C1CC(=O)N(C2CC2)C1` (stereo not drawn), the “Percent Effect” value rises from -0.2967% to 10.96%.

First: COC(=O)C(C)(C)NC(=O)C1CC(=O)N(CC(C)C)C1 (stereo not drawn)
Second: CCN1CC(C(=O)NC(C)(C)C(=O)OC)CC1=O (stereo not drawn)
The “Percent Effect” value of the first is higher: 100.8% for the first, 77.38% for the second.

Compared with `O=C(NCCNc1ncccn1)C1CC(=O)N(CC(F)(F)F)C1` (stereo not drawn), `COC(=O)C(C)(C)NC(=O)C1CC(=O)N(CC(F)(F)F)C1` (stereo not drawn) is higher in “Percent Effect” value: 1.939% for the first, 83.67% for the second.

Going from `COC(=O)C(C)(C)NC(=O)C1CC(=O)N(C)C1` (stereo not drawn) to `COC(=O)C(C)(C)NC(=O)C1CC(=O)N(C2CC2)C1` (stereo not drawn), the “Percent Effect” value rises from -1.781% to 103.7%.

First: CCC(C)(C)NC(=O)C1CC(=O)N(CC2CC2)C1 (stereo not drawn)
Second: CCN1CC(C(=O)NC(C)(C)CC)CC1=O (stereo not drawn)
The “Percent Effect” value of the first is higher: 3.552% for the first, -10.63% for the second.

Going from `CCN1CC(C(=O)NC(C)(C)CC(C)(C)C)CC1=O` (stereo not drawn) to `CCN1CC(C(=O)NC(C)(C)C)CC1=O` (stereo not drawn), the “Percent Effect” value falls from 2.297% to -9.629%.

Going from `COC(=O)C(C)(C)NC(=O)C1CC(=O)N(CC2CC2)C1` (stereo not drawn) to `COc1ccnc(CN2CCCC(CCc3ccc(F)cc3)C2)c1OC` (stereo not drawn), the “Percent Effect” value falls from 110.1% to -12.62%.

Compared with `CN(C)CCOCC1CN(C(=O)c2ccccn2)Cc2ccnn2C1` (stereo not drawn), `Cl.Cn1nc(C2CCCN(Cc3ccc(F)cc3)C2)c2nccnc21` (stereo not drawn) is higher in “Percent Effect” value: -6.376% for the first, 103.8% for the second.

First: Cn1cncc1-c1nnc([C@H]2CCN(Cc3ccc(F)c(F)c3)C2)o1
Second: Cl.Cn1nc(C2CCCN(Cc3ccc(F)c(F)c3)C2)c2nccnc21 (stereo not drawn)
The “Percent Effect” value of the first is lower: -0.5491% for the first, 94.15% for the second.

First: Cl.Cn1nc(C2CCCN(Cc3cc(F)cc(F)c3)C2)c2nccnc21 (stereo not drawn)
Second: Fc1ccc(NC2CCCN(Cc3ccncc3)C2)cc1 (stereo not drawn)
The “Percent Effect” value of the first is higher: 114.5% for the first, 7.502% for the second.
